In general, AC50 refers to the concentration at which the activity in the assay is half-maximal.

Records with an inconclusive call do not appear. The source made the active and inactive calls. How the source made its calls, unless noted: active means hit-call score of the fitted dose curve at least 0.9, where 1 is the maximum; inactive means score below 0.9.

Test [1] can be described thus: CCTE_Shafer_MEA_acute_spike_number: CCTE's Neural Acute Assay for Total Number of Spikes, Shafer Lab (AID 2284008).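 On AC50: curve fitted for decrease in spike count so AC50 reflects inhibitors.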 Summed up: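 Primary rat cortical neurons on 16-electrode MEA wells; on DIV 13 or 15, 40-min baseline then 40-min recording with compound (0.03-40 uM) at 37 C. Spikes detected at 8x rms noise; percent change versus baseline, DMSO as negative control.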

A short description of test [2]: CCTE_Shafer_MEA_acute_firing_rate_mean: CCTE's Neural Acute Assay for Mean Firing Rate, Shafer Lab (AID 2284009).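 Further: analyzed for loss of signal so actives lower firing rate relative to DMSO.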 Summed up: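 Read-out: well-mean spike rate (spikes/recording length/electrodes), % change from 40 min pre-dose baseline to 40 min with compound. Rat cortical cultures, DIV 13 or 15, 37 C; 0.03-40 uM; DMSO as negative control.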
Test [3] in a line: CCTE_Harrill_HTTr_Viability_MCF7: CCTE's 6-hour Cell Viability Assessment for the High-Throughput Transcriptomics (HTTr) Platform, in MCF-7 cells cultured in DMEM + 10% fetal bovine serum, Harrill Lab (AID 2284010). Summed up:
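Viability measured through PI dye exclusion by high-content imaging at 6 h post-dosing.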

Test [4] in a line: CCTE_Harrill_HTTr_Apoptosis_MCF7: CCTE's 6-hour Apoptosis Assessment for the High-Throughput Transcriptomics (HTTr) Platform, in MCF-7 cells cultured in DMEM + 10% fetal bovine serum, Harrill Lab (AID 2284011). Summed up:
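MCF-7 cells in DMEM + 10% fetal bovine serum were exposed to chemicals for 6 hours over an eight-point dilution series. Caspase-3/7 activation was imaged by high content imaging with CellEvent Caspase 3/7 Green; bidirectional fitting used DMSO as baseline.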

The nature of test [5]: CCTE_Harrill_HTTr_CellCount_MCF7: CCTE's Cell Proliferation Assessment for the High-Throughput Transcriptomics (HTTr) Platform, Harrill Lab (AID 2284012; active means hit-call score of the fitted dose curve at least 0.9, where 1 is the maximum;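 further: count of Hoechst-stained nuclei per well by high-content imaging in MCF-7 cells; cells exposed to compound for six hours; intended direction is loss of nuclei count meaning fewer cells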). Summed up:
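Nuclei counting (Hoechst, high content imaging) in MCF-7 after a 6 h treatment at eight concentrations. Activity fitted bidirectionally, DMSO as negative control.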

The nature of test [6]: CCTE_Shafer_MEA_acute_burst_number: CCTE's Neural Acute Assay for Single-Electrode Bursts, Shafer Lab (AID 2284013). The method in brief:
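Rat cortical cultures, DIV 13/15; 40 min baseline, then 40 min with compound 0.03-40 uM, 37 C. Spikes: 300-5000 Hz band-pass, threshold 8x rms noise. Readout = % change in single-electrode bursts vs baseline, loss-of-signal fit.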

Test [7] in a line: CCTE_Simmons_MITO_basal_resp_rate: CCTE's HepG2 Seahorse XF Respirometric Screening Assay at Basal Respiratory State, Simmons Lab (AID 2284001). The conditions noted are these: actives raise or lower the signal. The method in brief:
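HepG2 cells were given test chemicals at 7 concentrations, 125 nM to 100 uM final, and oxygen consumption rate was read every 6 min (3 min mix, 3 min measure) over 72 min. Basal-phase OCR was fitted bidirectionally against DMSO.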

Test [8] is described as follows: CCTE_Simmons_MITO_max_resp_rate: CCTE's HepG2 Seahorse XF Respirometric Screening Assay at Maximal Respiratory State [uncoupled], Simmons Lab (AID 2284002). The conditions noted are these: actives raise or lower the signal. The method in brief: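 HepG2 oxygen consumption was read on a Seahorse XF96 after FCCP uncoupler injection, following test compound injection; 7 concentrations, 125 nM–100 uM final, three biological replicates. Bidirectional fitting against DMSO vehicle baseline.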

The nature of test [9]: CCTE_Simmons_MITO_inhib_resp_rate: CCTE's HepG2 Seahorse XF Respirometric Screening Assay at Inhibited Respiratory State [full ETC block], Simmons Lab (AID 2284006). To be noted: actives raise or lower the signal. Summed up: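 Inhibited respiration was taken as HepG2 oxygen consumption after rotenone/antimycin A, which followed test-compound and FCCP injections. Chemicals were tested at seven final concentrations from 125 nM to 100 uM. Activity was fitted bidirectionally relative to DMSO.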

Test [10] in a line: CCTE_Simmons_MITO_viability: CellTiter-Glo Viability Assessment for CCTE's HepG2 Seahorse XF Respirometric Screening Assay [post-hoc], Simmons Lab (AID 2284007; active means hit-call score of the fitted dose curve at least 0.9, where 1 is the maximum). Summed up: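 HepG2 cells; test chemical 7 conc. (125 nM–100 uM final) × 90 min; then luminescent ATP detection. DMSO vehicle. Positive control dichlone, 8 conc. from 10 nM to 100 uM final. Loss-of-signal endpoint.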
For orientation: ATP-based viability assays read luminescence as a measure of living cells.

With `CS(=O)(=O)c1ccc(C(=O)C2C(=O)CCCC2=O)c(Cl)c1COCC(F)(F)F`, the result in test [1], in test [2], in [3], in test [4], in [5] and in test [6] was inactive.

For the molecule `O=C(O)C1(c2ccc3c(c2)OC[C@H](Cc2ccc(-c4ccccc4)cc2)[C@H]3O)CCCC1`, the results for the AC50 in [7] and in test [8] were 5.21 µM (active) and 8.48 µM (active), respectively. For the same molecule, the result in test [9], in [10], in test [3], in test [4] and in test [5] was inactive.

As for `Oc1ccc(Cc2ccc(O)cc2)cc1`, the results for the AC50 in [1], in test [2] and in test [6] were 0.00454 µM (active), 0.00377 µM (active) and 0.003 µM (active), respectively. In addition, the outcome in test [3], in [4] and in [5] was inactive.

As for `CN(N=O)C(N)=O`, the outcome in test [3] and in test [4] was inactive.

As for `Cc1cc(C(F)(C(F)(F)F)C(F)(F)F)ccc1NC(=O)c1cccc(I)c1C(=O)NC(C)(C)CS(C)(=O)=O`, the figures for the AC50 in test [1], in test [2] and in test [6] were 1.68 µM (active), 1.68 µM (active) and 1.39 µM (active), respectively. The outcome in test [3] and in test [4] was inactive.

Take `CC(C)O.CC(C)O.OCCN(CCO)CCO.OCCN(CCO)CCO.[Ti]`: the outcome in test [3] and in test [4] was inactive.

With `CCOP(=S)(OCC)Oc1ccc(Cl)cc1Cl`, the outcome in test [3] and in test [4] was inactive.

Turning to `O=C(Cc1ccccc1)OCCc1ccccc1`, the concentration at half-maximal activity (AC50) in test [1] and in test [2] was 0.003 µM (active) each time. The outcome in test [3], in [4], in test [5] and in [6] was inactive.

As for `N#Cc1cccnc1`, the outcome in test [1], in test [2], in [3], in test [4] and in test [6] was inactive.

Regarding `CC1(C)[C@H](C(=O)O[C@H](C#N)c2cccc(Oc3ccccc3)c2)[C@@H]1/C=C(\Cl)C(F)(F)F`, the AC50 in test [1] and in [2] was 1.18 µM (active) each time. The outcome in test [3], in test [4], in [5] and in test [6] was inactive.

For the molecule `CC(C)[C@H](C(=O)OC(C#N)c1cccc(Oc2ccccc2)c1)c1ccc(OC(F)F)cc1` (some centres not stated), the result in test [3] and in test [4] was inactive.

On to `O=C(N[C@H]1CN2CCC1CC2)c1ccc2c(c1)OCCO2`, for which the result in test [3] and in [4] was inactive.

For `Oc1c(Cl)cc(Cl)cc1Cl`, the half-maximal activity concentration (AC50) in test [7] is 77 µM (active). Further, the molecule was called inactive in [8], in [9], in test [10], in test [3], in [4] and in test [5].

As for `OCCCCO`, the molecule was called inactive in test [1], in test [2], in test [3], in test [4] and in test [6].

In the case of `CC(C)(C)c1ccccc1O`, the concentration at half-maximal activity (AC50) in test [1] is 4.82 µM (active); in [2], 4.87 µM (active). For the same molecule, the outcome in test [3], in test [4], in test [5] and in test [6] was inactive.

As to `CN(C)C(=S)S`, the result in test [1], in test [2], in test [3], in test [4] and in test [6] was inactive.

`COCC(=O)N(c1c(C)cccc1C)[C@H](C)C(=O)OC`: the outcome in test [3] and in [4] was inactive.

Consider `CCN(N=O)C(N)=O`, for which the result in [3] and in [4] was inactive.

As to `OC(Cc1ccccc1Cl)(Cn1[nH]cnc1=S)C1(Cl)CC1` (configuration not stated), the outcome in test [3] and in [4] was inactive.

Regarding `O=C1C=CC(=O)c2ccccc21`, the concentration at half-maximal activity (AC50) in test [3] was 69.1 µM (active); in [4], 60.4 µM (active); in [5] it was 76.2 µM (active).

For the molecule `Cc1cc(C(C)(C)c2ccc(O)c(C)c2)ccc1O`, the outcome in test [3], in test [4] and in test [5] was inactive.

Consider `N#CCCC(Br)(C#N)CBr` (configuration not stated), for which the result in test [3], in test [4] and in [5] was inactive.

Consider `O=S1OC[C@@H]2[C@H](CO1)[C@]1(Cl)C(Cl)=C(Cl)[C@@]2(Cl)C1(Cl)Cl` (some centres not stated), for which the outcome in test [3] and in test [4] was inactive.

On to `Nc1ncn[nH]1`, for which the outcome in test [3], in test [4] and in [5] was inactive.

For the molecule `O=S1(=O)OC(c2cc(Br)c(O)c(Br)c2)(c2cc(Br)c(O)c(Br)c2)c2ccccc21`, the outcome in [3], in test [4] and in [5] was inactive.

For the molecule `CCOP(=S)(OCC)O/N=C(\C#N)c1ccccc1`, the outcome in test [3], in test [4] and in [5] was inactive.

Consider `COc1nn(C(=O)NS(=O)(=O)c2ccccc2OC(F)(F)F)c(=O)n1C`, for which the outcome in test [3] and in [4] was inactive.

`COCCl`: the outcome in test [3], in test [4] and in test [5] was inactive.

For `CCOC(=O)c1ccccc1S(=O)(=O)NC(=O)Nc1nc(Cl)cc(OC)n1`, the result in test [3], in [4] and in test [5] was inactive.

For `O=c1[nH]c2ccccc2n1C1CCN(CCCC(c2ccc(F)cc2)c2ccc(F)cc2)CC1`, the AC50 in test [3] is 77.9 µM (active); in test [4], 60.9 µM (active); in test [5] it was 94.7 µM (active).

In the case of `Brc1ccc(Br)cc1`, the result in test [3], in [4] and in test [5] was inactive.

Regarding `C[C@@H]1O[C@@H](O[C@H]2C[C@@H](O)[C@]3(CO)[C@H]4[C@H](O)C[C@]5(C)[C@@H](C6=CC(=O)OC6)CC[C@]5(O)[C@@H]4CC[C@]3(O)C2)[C@H](O)[C@H](O)[C@H]1O`, the result in test [3] and in [4] was inactive.

Take `O=NN1CCOCC1`: the result in test [3] and in test [4] was inactive.

As to `C1CN2CCN1CC2`, the result in [3] and in [4] was inactive.

In the case of `C=CCN=C=S`, the result in test [3] and in test [4] was inactive.

The record behind these values is PubChem BioAssay (EPA / NIEHS).
